# High-throughput results (PubChem)
# This is a sample that favours compounds with a hit; in the whole collection about 2.4% have one here.
# TMEM16A inh: mouse TMEM16A channel inhibition, primary screen; Q8BHY3; HEK293 TMEM16A/YFP iodide influx fluorescence, ionomycin; normalized B-score (activity score, 25-100; higher = stronger inhibition) at 10 µM; actives 1.2% (n = 310,000);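 active = ratio plate-corrected score three or more library SD toward inhibition, starting fluorescence score within five deviations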;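 note: score derived from kinetic fluorescence span divided by baseline fluorescence per well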
# CHT allo act: allosteric activators of human choline transporter CHT; CHT-expressing cells, membrane potential dye, choline EC20; hits give high values; LV-AA mutant CHT in HEK293 cells; actives 0.49% (n = 310,000); B-score at 10 µM; AID 488977; Q9GZV3;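 active = initial fluorescence not abnormally high and integrated response B-score, plate-corrected, over 3 SD above library mean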
# Target sequence (Q9GZV3 whole entry, looked up): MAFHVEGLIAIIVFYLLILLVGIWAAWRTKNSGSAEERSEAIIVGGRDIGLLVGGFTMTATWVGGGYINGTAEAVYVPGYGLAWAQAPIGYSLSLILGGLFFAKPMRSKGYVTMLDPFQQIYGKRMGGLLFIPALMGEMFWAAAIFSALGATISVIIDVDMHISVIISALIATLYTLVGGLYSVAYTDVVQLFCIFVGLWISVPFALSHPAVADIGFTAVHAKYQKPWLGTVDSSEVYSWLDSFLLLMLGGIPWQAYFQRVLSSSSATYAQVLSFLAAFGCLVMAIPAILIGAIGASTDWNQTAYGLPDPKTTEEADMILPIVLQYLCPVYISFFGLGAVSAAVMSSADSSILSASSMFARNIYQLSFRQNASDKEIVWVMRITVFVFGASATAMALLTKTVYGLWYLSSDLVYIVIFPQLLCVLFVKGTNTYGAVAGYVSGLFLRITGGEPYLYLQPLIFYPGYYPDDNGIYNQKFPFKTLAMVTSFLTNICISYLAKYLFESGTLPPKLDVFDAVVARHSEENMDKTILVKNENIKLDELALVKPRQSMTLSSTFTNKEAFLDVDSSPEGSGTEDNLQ
# CHT inh: inhibitors of human choline transporter CHT; B-score at 10 µM; AID 488975; actives 0.86% (n = 310,000); CHT-expressing cells, membrane potential dye, choline response; hits give low values; Q9GZV3;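 active = B-score over 3 SD under the library average, and starting fluorescence ratio not unusually high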;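 note: choline stimulus applied at its EC90 after an EC20 pre-addition; B-score computed on integrated fluorescence ratio after choline addition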
# TMEM16A act: activates or potentiates the mouse TMEM16A chloride channel. HEK293 TMEM16A/YFP-H148Q/I152L, iodide quench fluorescence; hits give low values. Q8BHY3. AID 623877. actives 0.3% (n = 340,000). B-score at 10 µM;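 active = fluorescence-ratio B-score plate-corrected deviation score at least 3 library SD below zero, with starting fluorescence score within 5 deviations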;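 note: channel opened by trigger with iodide after compound preincubation; score built on the fluorescence ratio of max minus min over baseline; more negative score means more quench and so TMEM16A activation or potentiation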
# The depositor's hits bear a star; i = inactive; . = no result given.
SMILES,TMEM16A inh,CHT allo act,CHT inh,TMEM16A act
C=CCc1c(C)nc(C)nc1N/N=C/c1ccccc1O,25*,i,i,i
COc1cccc2sc(/N=C/N(C)C)nc12,i,i,i,i
COc1ccc(OC)c(NC(=O)CCN2CCN(c3ccccc3F)CC2)c1,i,i,i,i
CCCCn1c(NC(=O)c2ccccc2Cl)c(C#N)c2nc3ccccc3nc21,100*,i,i,i
Cc1cc(Cl)ccc1OC(C)C(=O)Nc1ccccc1N1CCOCC1 (stereo not given),100*,i,i,-19.5*
CC(C)Cn1c(-c2ccco2)n[nH]c1=S,25*,i,i,i
N#C/C(=C(/O)CCl)c1nc2c(s1)CCc1ccccc1-2,25*,i,-10.3*,i
Cc1ccc(N=C(NO)c2cnccc2C(F)(F)F)c(C)c1,i,i,i,i
COc1cccc(OC)c1C(=O)NNC(=O)c1cccc(COc2ccc3c(c2)CCC3)c1,25*,i,i,i
O=C(CSc1ccccc1)NCCCN1CCOCC1,i,i,i,-11.2*
S=c1[nH]cc(-c2ccc(Cl)cc2)n1Cc1ccccc1,i,i,i,i
CCNc1nc(NC(C)C)nc(NS(=O)(=O)c2ccc(C)cc2)n1,i,i,i,i
Cc1cccc(NC(=O)c2ccc(Cl)c(S(=O)(=O)N3CCc4ccccc43)c2)n1,.,.,.,i
NC1(N)OC(CN2C(=O)c3ccccc3C2=O)CS1 (stereo not given),100*,i,i,i
COc1ccc(C2=CC(=O)C[C@H](c3ccc(F)cc3)C2)cc1F,.,.,.,-6.63*
Cc1ccc(/C=C2\SC(=O)N(CCC(=O)N3CCN(C)CC3)C2=O)cc1,i,i,i,i
CCc1nnc(NC(=O)c2ccc(Cl)c(S(=O)(=O)N3CCc4ccccc43)c2)s1,100*,i,i,i
CC(C)C(c1nnnn1Cc1ccccc1)N(Cc1ccco1)Cc1cccs1 (stereo not given),i,i,i,-13.8*
O=c1cc(N2CCN(c3ccc(F)cc3)CC2)[nH]c(=O)n1Cc1ccc(F)cc1,i,i,i,i
O=C(NCc1ccccc1)C12CC3CC(CC(C3)C1)C2,i,i,i,i
C=CCC1(Cl)C(=O)C(Cl)=C(N2CCOCC2)C1(OC)OC (stereo not given),i,i,i,i
Cc1cccn2c(=O)c(/C=C(\C#N)C(=O)NC3CCS(=O)(=O)C3)c(N3CCC(C)CC3)nc12 (stereo not given),i,i,i,i
COc1ccc(-c2noc(CCC(=O)N3CCN(c4cccc(C(F)(F)F)c4)CC3)n2)cc1,100*,i,i,i
O=C(NCc1ccc2c(c1)OCO2)c1cccc([N+](=O)[O-])c1,i,i,i,i
Cc1ccc(F)cc1CNC(=O)c1cc(COc2ccc3ncccc3c2)on1,i,i,i,i
SMILES,TMEM16A inh,CHT allo act,CHT inh,TMEM16A act
CC(C)(C)C(=O)Nc1ccccc1-c1nc2ccccc2[nH]c1=O,i,i,i,i
CCOC(=O)c1c(N)sc2c1CCN(CCc1ccccc1)C2,i,8.06*,i,i
OCCNc1nc2ccccc2nc1NCCO,i,i,i,i
N=C1/C(=C\c2ccc(OC(=O)c3ccco3)cc2)C(=O)N=C2SC=NN12,.,.,.,i
CCOc1ccc(/C=C/C(=O)NC2CCCCC2)cc1,i,i,i,i
O=[N+]([O-])c1cc(Cl)cc(/C=N\Nc2ccccn2)c1O,i,i,i,i
CC(C)S(=O)(=O)C1=NSC2=NC(=O)/C(=C\c3ccc(-c4ccccc4)o3)C(=N)N21,25*,i,i,i
O=C(c1ccc(CN2CCc3ccccc3C2)cc1)N1CCCCC1,i,i,i,i
C/C(=N\NC(=O)CC(C)C)c1ccc(Cl)c(Cl)c1,i,i,i,i
CCOC(=O)c1cc([N+](=O)[O-])c([N+](=O)[O-])cc1NC(C)=O,i,i,-5.9*,i
CCN(CC(=O)NCc1cccs1)C(=O)c1ccc(S(=O)(=O)N(CC)c2ccccc2)cc1,.,.,.,i
CC(C(=O)Nc1ccc(F)cc1Cl)N1CCN(S(=O)(=O)c2cccs2)CC1 (stereo not given),.,.,.,-21.1*
CC(C)Nc1ccc(C(CC(N)=O)NC(=O)c2ccc(Br)cc2)cc1[N+](=O)[O-] (stereo not given),i,i,i,i
Cc1ccc(S(=O)(=O)Nc2nnc(C(C)(C)C)s2)cc1,i,i,i,i
CC(=O)N1c2ccc(N=Cc3cc(Br)cc(Br)c3O)cc2CC1C (stereo not given),i,i,-5.34*,.
Cc1c(Cl)sn(-c2ccc(Cl)cc2)c1=O,.,.,.,-13.9*
COCCn1c(-c2ccc(OC(F)(F)C(F)C(F)(F)F)cc2)nc2c1c(=O)[nH]c(=O)n2CC(C)C (stereo not given),100*,i,i,i
COc1ccc(C(=O)O)cc1S(=O)(=O)N1CCN(Cc2ccc3c(c2)OCO3)CC1,.,.,.,i
CCOC(=O)c1sc2nccc(N(C)C)c2c1N=CNOCc1ccccc1,i,i,i,i
CCN(CC)c1ccc(C=C2SC(=S)NC2=O)cc1,.,.,.,-5.07*
Cc1ccc2c(c1)N(S(=O)(=O)c1ccc(CN3C(=O)c4cccnc4C3=O)cc1)CCO2,i,i,i,-22.9*
CCOC(=O)c1c(-c2ccccc2)csc1NC(=O)CSc1nc(C)cc(C)n1,i,i,i,i
CCc1ccc(CNC(=O)c2ccc(OC)c(OC3CCN(C(C)C)CC3)c2)nc1,i,i,-9.6*,i
COc1ccc(S(=O)(=O)Nc2ccc(F)c(F)c2)cc1Cl,i,i,-6.44*,i
CCCCCCCCn1c(=O)c(C(=O)OC)c(N)c2ccccc21,100*,i,i,i
N#CC(C#N)=NNc1ccc([N+](=O)[O-])cc1,100*,i,i,i
CCCC(=Nc1ccccc1OC)C1=C(O)CC(c2ccccc2)CC1=O (stereo not given),i,i,i,i
Cc1ccc(-c2nc(=S)c3c(n2Cc2ccco2)CC(C)(C)OC3)cc1,i,11.6*,i,i
COc1ccccc1CNS(=O)(=O)c1ccc(-c2cc(C)no2)cc1,i,6.45*,i,i
